Values joined by “and” are separate entries in the source; they are usually repeats but may differ in a detail not shown here. Equal entries are not always repeated. Records with an inconclusive call do not appear. Active and inactive are the calls of the source. Unless noted, calls come from the whole dose curve; as a rule, active = well fitted curve in the direction sought with a large enough effect; inconclusive = small, poorly fitted or top-dose-only effect, or another doubt; inactive = no such curve, though single readings can be large; an effect the other way counts as inactive or inconclusive.
Key:
[1] = qHTS Assay for Identifying Gametocytocidal Compounds (AID 743244); note: potency is the fitted concentration of half-maximal effect;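 for max response: % is set by controls: 0 for no effect and ±100 for the full control effect; actives lower the fluorescent signal which means gametocytes are killed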; details: P. falciparum 3D7 stage III-V gametocytes, alamarBlue, 72 h; max response: stronger effect = lower value
Procedure, shortened: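 Compounds are pinned into medium, gametocytes (stage III–V, 3D7, 20,000 cells/well) added, and plates held 72 h at 37 °C in 5% CO2. AlamarBlue follows for 24 h before fluorescence reading.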

[2] = molecular target: Tyrosine-protein kinase Yes (Homo sapiens) (UniProt P07947); assay: qHTS for small molecule inhibitors of Yes1 kinase: Primary Screen (AID 686947);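 note: plate controls were DMSO with enzyme for no effect and no-enzyme DMSO wells for full effect; nearly all actives have a fitted effect of over 60% in size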
Procedure, shortened: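 ADP-Glo luminescence reports ADP formed by 4 nM Yes1 phosphorylating poly(E4Y) (0.3 mg/mL) with 0.1 mM ATP for 60 min at room temperature, following 20 min compound preincubation; normalised between DMSO wells with and without enzyme.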

[3] = qHTS for small molecule inhibitors of Yes1 kinase: Counter Assay (AID 686950);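 note: no kinase present so only ADP-Glo detection of a fixed ADP amount is tested; luminescence from ADP-Glo reporting ADP in a fixed ATP and ADP mixture; series mostly up to about 77 µM; 0% = DMSO wells with ATP plus ADP and -100% = ATP-only wells without ADP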
Procedure, shortened: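 ADP-Glo luminescence read after a 60 min room-temperature incubation of compound with an ATP/ADP mix (0.08 mM/0.02 mM) and no kinase, following a 20 min compound preincubation. Signal scaled between ATP+ADP (max) and 0.1 mM ATP-only (min) wells; Tris pH 7.5, Mg2+, DTT.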

[4] = qHTS assay for small molecule activators of the nuclear factor-kappa B (NF-kB) signaling pathway (AID 651749; active = well fitted activation curve with a large enough effect in the signal ratio; the % refers to the signal ratio; note: series mostly up to about 77 µM; % of control where 0% means no effect); details: NF-kB-bla ME-180 cells, beta-lactamase FRET ratio, 16 h; stronger effect = higher value
Procedure, shortened: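 Activation measured after 16 hr compound treatment at 37C, 5% CO2, of 2,000 ME-180 cells/well stably expressing an NF-kB response element–driven beta-lactamase reporter, via FRET-disruption fluorescence.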

[5] = qHTS assay for small molecule disruptors of the mitochondrial membrane potential - 1 hr assay (AID 651754; calls by dose curve; note: % is set by controls: 0 for no effect and ±100 for the full control effect; nearly all actives have a fitted effect of over 35% in size)
Procedure, shortened: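 Loss of mitochondrial potential shifts the cationic dye from red mitochondrial aggregates to green cytoplasmic monomers. Cells (HepG2) are treated with compound for 1 hr before a 30 min dye incubation at 37C.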

[6] = qHTS assay for small molecule disruptors of the mitochondrial membrane potential - 5 hr assay (AID 651755; calls by dose curve; note: % is set by controls: 0 for no effect and ±100 for the full control effect; nearly all actives have a fitted effect of over 40% in size)
Procedure, shortened: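 Membrane-potential dye readout: red aggregate (540 ex/590 em) versus green monomer (490 ex/535 em) fluorescence after 30 min dye loading, following 5 hr compound exposure at 37C of overnight-plated HepG2 cells.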

[7] = molecular target: Tumor necrosis factor (Homo sapiens) (UniProt P01375); assay: qHTS assay to identify small molecules that stimulate Tumor Necrosis Factor-alpha (TNF-alpha) secretion (AID 651757; active = well fitted curve in the direction sought with a large enough effect in the signal ratio; the % refers to the signal ratio; note: potency is the fitted concentration of half-maximal effect)
Procedure, shortened: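 Human monocytic THP-1 cells are plated, treated with compound and held at 37 C for 17 hrs. Labeled anti-TNF-alpha antibody mixture is then added; after 3 hr at room temperature, TR-FRET signal reports secreted TNF-alpha.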

[8] = qHTS assay for environmental chemicals that activate the Aryl hydrocarbon Receptor (AhR) signaling pathway (AID 651777); details: 1A2-DRE human hepatoma cells, luciferase, 24 h; activation: stronger effect = higher value; note: % of control where 0% means no effect; nearly all actives have a fitted effect of over 15% in size
Procedure, shortened: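 Measured luciferase activity, read 30 min after One-Glo addition at room temperature, from human hepatoma cells bearing a dioxin response element–CYP1A2 promoter reporter and exposed to compound for 24 hr at 37 C.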

[9] = molecular target: Peroxisome proliferator-activated receptor alpha (Homo sapiens) (UniProt Q07869); assay: qHTS assay for small molecule agonists of the peroxisome proliferator-activated receptor alpha (PPARalpha) signaling pathway (AID 651778); details: PathHunter PPARalpha complementation, chemiluminescence, 6 h; stronger effect = higher value; note: % of control where 0% means no effect
Procedure, shortened: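 Chemiluminescence from complemented enzyme reported PPARalpha activation in cells after 6 hr of compound treatment at 37 C. The detection reagent was incubated for 60 min at room temperature, and compounds were scored as agonists.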

[10] = molecular target: Nuclear receptor ROR-gamma (Homo sapiens) (UniProt P51449); assay: qHTS assay for small molecule antagonists of the retinoid-related orphan receptor gamma (ROR-gamma) signaling pathway (AID 651802); note: nearly all actives have a fitted effect of over 60% in size; note: potency is the fitted concentration of half-maximal effect
Procedure, shortened: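 Steps: cells dispensed; compound or DMSO transferred by pin tool; doxycycline added to induce the ROR response element-driven luciferase; plates held 16hr at 37C; ONE-Glo added and luminescence measured.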

[11] = qHTS assay for small molecule agonists of the antioxidant response element (ARE) signaling pathway measured by Nrf2-dependant transcriptional activity (AID 720636; active = well fitted curve in the direction sought with a large enough effect in the repeat runs; an effect the other way counts as inactive or inconclusive; note: potency is the fitted concentration of half-maximal effect;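 for activation: HepG2 cells with an ARE-driven luciferase reporter; % of control where 0% means no effect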)
Procedure, shortened: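 In HepG2 cells engineered with an Nrf2-responsive luciferase gene, ARE induction was quantified as luminescence after 16 hr compound treatment at 37 C.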

[12] = qHTS assay for small molecule antagonists of the retinoid-related orphan receptor gamma (ROR-gamma) signaling pathway - cell viability counter screen (AID 720652; active = well fitted curve in the direction sought with a large enough effect in the repeat runs; an effect the other way counts as inactive or inconclusive;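 note: CHO reporter cells with doxycycline-induced ROR-gamma expression; series mostly up to about 92 µM; compound exposure lasted 16 hr before ATP read; % is set by controls: 0 for no effect and ±100 for the full control effect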)
Procedure, shortened: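 Steps: seed CHO cells bearing TET-inducible ROR and ROR response element-luciferase; rest 5 hr at 37 C; add compound, then doxycycline; incubate 16 hr; add CellTiter-Glo and read luminescence as ATP-based viability.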

[13] = qHTS assay for small molecule agonists of the antioxidant response element (ARE) signaling pathway measured by Nrf2-dependant transcriptional activity - cell viability counter screen (AID 720653; active = well fitted curve in the direction sought with a large enough effect in the repeat runs; an effect the other way counts as inactive or inconclusive; note: % is set by controls: 0 for no effect and ±100 for the full control effect); details: ARE-bla HepG2 viability, CellTiter-Glo ATP luminescence, 16 h; stronger effect = lower value
Procedure, shortened: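 Cytotoxicity counter screen: intracellular ATP quantified by CellTiter-Glo luminescence in the same ARE-bla HepG2 plates, after 16 h compound exposure and a 2 h beta-lactamase substrate step.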

[14] = qHTS assay to identify small molecules that stimulate interleukin-8 (IL-8) secretion (AID 651758; active = well fitted activation curve with a large enough effect in the signal ratio; the % refers to the signal ratio; note: potency is the fitted concentration of half-maximal effect; for activation: 0% is about no effect)
Procedure, shortened: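 Secreted IL-8 measured homogeneously by TR-FRET (two labelled anti-IL-8 antibodies, 1-3 h at room temperature) after a 16 h, 37 C compound treatment of THP-1 cells at 2000 cells/well.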

Sequence of Tumor necrosis factor (Homo sapiens) (P01375 whole entry, looked up): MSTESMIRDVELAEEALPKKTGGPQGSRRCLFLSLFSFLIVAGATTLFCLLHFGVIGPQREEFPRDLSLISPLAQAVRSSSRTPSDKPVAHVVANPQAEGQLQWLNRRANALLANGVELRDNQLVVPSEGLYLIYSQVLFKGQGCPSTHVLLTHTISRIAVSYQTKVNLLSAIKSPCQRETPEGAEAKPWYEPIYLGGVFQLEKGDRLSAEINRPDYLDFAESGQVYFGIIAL
Sequence of Peroxisome proliferator-activated receptor alpha (Homo sapiens) (Q07869 whole entry, looked up): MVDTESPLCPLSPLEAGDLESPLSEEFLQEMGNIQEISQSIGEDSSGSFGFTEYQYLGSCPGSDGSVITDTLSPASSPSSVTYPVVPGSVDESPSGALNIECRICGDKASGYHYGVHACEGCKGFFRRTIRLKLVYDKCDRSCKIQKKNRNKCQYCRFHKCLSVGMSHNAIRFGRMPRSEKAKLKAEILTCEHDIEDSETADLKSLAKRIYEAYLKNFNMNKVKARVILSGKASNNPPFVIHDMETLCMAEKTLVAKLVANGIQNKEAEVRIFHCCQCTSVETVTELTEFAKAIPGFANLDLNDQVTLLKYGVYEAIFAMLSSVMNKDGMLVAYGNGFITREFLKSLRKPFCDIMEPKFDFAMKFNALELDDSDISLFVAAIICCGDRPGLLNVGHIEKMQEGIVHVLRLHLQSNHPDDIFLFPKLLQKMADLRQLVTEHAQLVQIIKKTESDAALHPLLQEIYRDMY
Sequence of Nuclear receptor ROR-gamma (Homo sapiens) (P51449 whole entry, looked up): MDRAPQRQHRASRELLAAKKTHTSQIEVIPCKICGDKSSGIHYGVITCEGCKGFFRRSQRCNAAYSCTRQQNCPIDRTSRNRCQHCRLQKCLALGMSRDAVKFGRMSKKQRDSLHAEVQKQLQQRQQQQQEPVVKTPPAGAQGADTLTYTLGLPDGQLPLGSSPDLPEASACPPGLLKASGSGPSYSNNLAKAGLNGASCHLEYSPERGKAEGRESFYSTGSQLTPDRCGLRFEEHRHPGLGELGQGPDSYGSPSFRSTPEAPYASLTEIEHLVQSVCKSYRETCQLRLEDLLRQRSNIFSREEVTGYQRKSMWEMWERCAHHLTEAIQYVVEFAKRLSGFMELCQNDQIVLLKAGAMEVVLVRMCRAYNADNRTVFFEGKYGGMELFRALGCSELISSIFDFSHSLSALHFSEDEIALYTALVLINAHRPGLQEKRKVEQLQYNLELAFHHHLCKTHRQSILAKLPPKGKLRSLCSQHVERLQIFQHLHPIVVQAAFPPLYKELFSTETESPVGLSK
Sequence of Tyrosine-protein kinase Yes (Homo sapiens) (P07947 whole entry, looked up): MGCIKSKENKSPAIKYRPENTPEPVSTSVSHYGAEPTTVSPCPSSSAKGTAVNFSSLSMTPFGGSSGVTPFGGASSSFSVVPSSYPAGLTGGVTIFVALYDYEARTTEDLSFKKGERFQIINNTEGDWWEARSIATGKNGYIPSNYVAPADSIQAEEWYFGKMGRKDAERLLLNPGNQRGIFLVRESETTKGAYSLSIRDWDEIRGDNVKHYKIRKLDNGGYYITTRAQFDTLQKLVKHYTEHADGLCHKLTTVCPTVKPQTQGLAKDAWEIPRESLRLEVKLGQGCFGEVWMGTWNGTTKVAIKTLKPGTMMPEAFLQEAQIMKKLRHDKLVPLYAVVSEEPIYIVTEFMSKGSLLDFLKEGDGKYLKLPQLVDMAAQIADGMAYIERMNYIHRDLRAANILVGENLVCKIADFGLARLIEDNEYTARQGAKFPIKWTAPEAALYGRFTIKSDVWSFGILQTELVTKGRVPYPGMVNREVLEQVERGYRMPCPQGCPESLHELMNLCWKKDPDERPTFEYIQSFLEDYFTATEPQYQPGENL

CCCC(=O)Nc1c(I)cc(I)c(CC(CC)C(=O)O)c1I (stereo not given)
inactive: max response [1] 15%

C[C@]12CCC(=O)C[C@@H]1CC[C@@H]1[C@@H]2CC[C@]2(C)C=CC[C@@H]12
inactive: max response [1] -3.12%

CO[C@H]1C[C@@H]2CC[C@@H](C)[C@@](O)(O2)C(=O)C(=O)N2CCCC[C@H]2C(=O)O[C@H]([C@H](C)C[C@@H]2CC[C@@H](OC(=O)C(C)(CO)CO)[C@H](OC)C2)CC(=O)[C@H](C)/C=C(\C)[C@@H](O)[C@@H](OC)C(=O)[C@H](C)C[C@H](C)/C=C/C=C/C=C/1C
inactive: outcome [2] | outcome [3] | max response [1] -3.38%

CC1=CC(=O)NS(=O)(=O)O1
inactive: activation [4] -0.0661% and 0.935% | Potency [5] | Potency [6] | Potency [7] | activation [8] -1.78% and 1.57% | max response [9] -1.04% and -0.299% | Potency [10] | Potency [11] | outcome [12] | max response [13] 6.07% and 6.81%

CN(CCO)CC(O)Cn1cnc2c1c(=O)n(C)c(=O)n2C (stereo not given) (tested in a mixture with another compound)
inactive: activation [4] 1.88% | activation [8] -0.921% | max response [9] -0.0909% | Potency [11] | max response [13] 2.54% | max response [1] 2.62%

NCCCC[C@H](N)C(=O)O
inactive: max response [1] 5.86%

CCCCCCCCCC(=O)NO
inactive: max response [1] -1.94% and 4.66%

CCN(CC)CCOc1ccc2nc(N(C)C)sc2c1
inactive: max response [1] -4.7%

C[C@H]1O[C@@H](O[C@H]2[C@@H](O)C[C@H](O[C@H]3[C@@H](O)C[C@H](O[C@H]4CC[C@@]5(C)[C@H](CC[C@@H]6[C@@H]5C[C@@H](O)[C@]5(C)[C@@H](C7=CC(=O)OC7)CC[C@]65O)C4)O[C@@H]3C)O[C@@H]2C)C[C@H](O)[C@@H]1O
inactive: activation [4] -3.56% and -2.4% | activation [8] 2.26% and 1.31% | max response [9] 3.82% and -3.75% | Potency [11] | max response [1] -13.6%
active: Potency [7] 0.376 µM | Potency [10] 9.44 µM

O.O.O.O.O.O.O.O=S(=O)([O-])[O-].[Co+2]
inactive: Potency [5] | Potency [6] | activation [8] -0.475% | max response [9] -1.84% | Potency [11] | max response [13] -4.91%

CCOC(C)OCC
inactive: activation [4] 0.0884% | Potency [7] | activation [8] -0.455% | max response [9] -1.13% | Potency [10] | Potency [11] | outcome [12] | max response [13] -4.14% | max response [1] 16.8%

C=C1C(CCl)(CCl)C2(Cl)C(Cl)C(Cl)C1(Cl)C2(Cl)Cl (stereo not given)
inactive: activation [4] 0.534% | activation [8] 1.11% | max response [9] 19% | max response [1] -0.376%
active: Potency [14] 66.8 µM | Potency [11] 66.8 µM

COc1c(O[C@@H]2O[C@H](CO)[C@@H](O)[C@H](O)[C@H]2O)cc2c(c1OC)-c1ccc(SC)c(=O)cc1[C@@H](NC(C)=O)CC2
inactive: max response [1] 22%

CC1=CC(=C(c2ccc(N)cc2)c2ccc(N)cc2)C=CC1=N
active: Potency [1] 7.94 µM

CC(C)CN(C[C@@H](O)[C@H](Cc1ccccc1)NC(=O)O[C@@H]1CCOC1)S(=O)(=O)c1ccc(N)cc1
inactive: max response [1] 12.1%

CC(C)[C@@H]1CC[C@@H](C)C[C@H]1O
inactive: activation [4] 0.809% | activation [8] -0.378% | max response [9] -1.09% | Potency [11] | max response [13] 0.622% | max response [1] 20.4%

CC(C)c1nc(N(C)S(C)(=O)=O)nc(-c2ccc(F)cc2)c1/C=C/C(O)CC(O)CC(=O)O (stereo not given)
inactive: max response [1] 12%

Cc1c(C)c2c(c(C)c1OC(=O)CCC(=O)O)CC[C@@](C)(CCC[C@H](C)CCC[C@H](C)CCCC(C)C)O2
inactive: max response [1] -1.05%

CCN(CC)C(=O)[C@]1(c2ccccc2)C[C@@H]1CN
inactive: max response [1] -1.74%

CC[C@H]1OC(=O)C[C@@H](O)[C@H](C)[C@@H](O[C@@H]2O[C@H](C)[C@@H](O[C@H]3C[C@@](C)(O)[C@@H](O)[C@H](C)O3)[C@H](N(C)C)[C@H]2O)[C@@H](CC=O)C[C@@H](C)C(=O)/C=C/C(C)=C/[C@@H]1CO[C@@H]1O[C@H](C)[C@@H](O)[C@@H](OC)[C@H]1OC
inactive: max response [1] 19.1% and -3.87%

C/C=C/C=C/C(=O)O
inactive: Potency [7] | Potency [14] | activation [8] 0.214% | max response [9] 0.184% | Potency [10] | Potency [11] | outcome [12] | max response [13] -1.45% | max response [1] -7.74%

O=C(O)c1cc(O)c2c(c1)[C@H]([C@H]1c3cc(C(=O)O)cc(O)c3C(=O)c3c(O[C@@H]4O[C@H](CO)[C@@H](O)[C@H](O)[C@H]4O)cccc31)c1cccc(O[C@@H]3O[C@H](CO)[C@@H](O)[C@H](O)[C@H]3O)c1C2=O
inactive: max response [1] -8.85%

CC(C)O
inactive: activation [4] -0.863% | Potency [5] | Potency [6] | Potency [7] | Potency [14] | activation [8] 2.92% | max response [9] -0.168% | Potency [10] | Potency [11] | outcome [12] | max response [13] 2% | max response [1] 0.211%

CO/N=C(\C(=O)N[C@@H]1C(=O)N2C(C(=O)O)=C(CSC(=O)c3ccco3)CS[C@H]12)c1csc(N)n1
inactive: max response [1] -2.3%

Cc1nc(NS(=O)(=O)c2ccc(N)cc2)nc(C)c1Br
inactive: max response [1] 21.7%

CC(C)[C@@H](N)C(=O)O
inactive: max response [1] 7.16%
